Potency and outcome data for 38 compounds are collected here from PubChem BioAssay (Tox21).

Several values for one entry are separate records, joined by “and”; a condition that tells them apart may be missing. Equal entries are not always repeated. Inconclusive results are not listed. A call without a number means that no potency is given here. The source holds several records for some structures; these can differ, active in one and inactive in another. Activity calls are given as the source filed them. Unless noted, calls follow the shape of the dose curve; as a rule, active = well fitted curve in the direction sought with a large enough effect in the repeat runs; inconclusive = weak or mixed curves; inactive = no such curve, though single readings can be large; an effect the other way counts as inactive or inconclusive.

Chain of Androgen receptor (Homo sapiens) (P10275 whole entry, looked up): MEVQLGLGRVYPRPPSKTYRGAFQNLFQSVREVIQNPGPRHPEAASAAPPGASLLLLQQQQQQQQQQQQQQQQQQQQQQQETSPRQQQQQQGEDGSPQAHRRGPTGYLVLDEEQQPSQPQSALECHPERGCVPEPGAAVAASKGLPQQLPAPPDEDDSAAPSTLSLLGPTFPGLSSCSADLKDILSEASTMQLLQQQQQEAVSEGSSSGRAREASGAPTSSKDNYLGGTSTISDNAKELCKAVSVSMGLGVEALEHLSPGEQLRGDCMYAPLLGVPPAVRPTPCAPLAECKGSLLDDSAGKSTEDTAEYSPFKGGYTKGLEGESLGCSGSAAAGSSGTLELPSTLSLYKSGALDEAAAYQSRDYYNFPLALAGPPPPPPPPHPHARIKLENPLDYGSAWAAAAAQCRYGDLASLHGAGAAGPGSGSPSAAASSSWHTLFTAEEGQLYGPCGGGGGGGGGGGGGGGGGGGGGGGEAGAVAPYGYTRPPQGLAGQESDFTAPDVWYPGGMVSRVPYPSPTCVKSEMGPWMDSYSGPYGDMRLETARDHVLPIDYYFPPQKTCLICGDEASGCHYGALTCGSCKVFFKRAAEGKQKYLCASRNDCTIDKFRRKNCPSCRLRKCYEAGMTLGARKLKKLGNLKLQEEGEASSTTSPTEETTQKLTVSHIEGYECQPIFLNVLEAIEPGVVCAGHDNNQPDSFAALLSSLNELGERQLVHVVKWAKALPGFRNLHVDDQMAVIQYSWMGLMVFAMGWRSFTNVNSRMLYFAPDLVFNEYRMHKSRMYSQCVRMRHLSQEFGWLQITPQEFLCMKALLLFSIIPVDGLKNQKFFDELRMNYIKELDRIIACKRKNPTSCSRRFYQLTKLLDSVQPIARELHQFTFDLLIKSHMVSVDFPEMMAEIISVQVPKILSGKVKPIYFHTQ

Test system in one test: not listed separately
In words: qHTS assay to identify small molecule agonists of the estrogen receptor beta (ER-beta) signaling pathway - cell viability counter screen (AID 1259380). Also: nearly all actives have a fitted effect of over 30% in size. Also: potency is read from the fitted curve at half-maximal effect. The following applies: ER-beta-bla HEK293T viability, CellTiter-Glo luminescence, 16 h; series mostly up to 92.4 µM. Put shortly:
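Compounds dissolved in DMSO were pin-transferred onto ER-beta-UAS-bla HEK293T cells that had settled 6 hr, and exposure ran 16 hr at 37C. Following the reporter read, CellTiter-Glo luminescence after 30 min at room temperature indicated cytotoxicity.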
On the technique in general: Quantitative high-throughput screening tests each substance at several concentrations.
For `ClCC(Cl)CCl`, the Potency entry is “inactive”.

As for `N#Cc1nn(-c2c(Cl)cc(C(F)(F)F)cc2Cl)c(N)c1S(=O)C(F)(F)F` (configuration not stated), the Potency entry was “inactive”.

In the case of `CC[n+]1c(-c2ccccc2)c2cc(N)ccc2c2ccc(N)cc21`, the Potency is 1.53 µM (active) and 1.06 µM (active).

With `O=[N+]([O-])c1ccc(Cl)c([N+](=O)[O-])c1`, the Potency is 27.7 µM (active) and 27.3 µM (active).

As for `CCCCSP(=O)(SCCCC)SCCCC`, the Potency result is “inactive”.

On to `O=[N+]([O-])c1ccc(Nc2ccccc2)cc1`, for which the Potency result was “inactive”.

For `C[N+](C)(C)CC(=O)[O-]`, the Potency entry was “inactive”.

For `CCCCOCCOC(C)=O`, the Potency result was “inactive”.

`CC(C)(O)C#N`: the Potency entry was “inactive”.

Regarding `c1ccc(C2CO2)cc1` (configuration not stated), the Potency entry is “inactive”.

Turning to `O=C(O)CF`, the Potency result was “inactive”.

In the case of `CC1(C)Cc2cccc(O)c2O1`, the Potency entry is “inactive”.

As to `NC(=O)CN1CCCC1=O`, the Potency result is “inactive”.

Consider `Clc1cccc(C(Cl)(Cl)Cl)n1`, for which the Potency entry is “inactive”.

On to `Clc1ccc(C(Cl)(Cl)Cl)cc1`, for which the Potency entry was “inactive”.

For the compound `CC1CC(=O)O1` (configuration not stated), the Potency result is “inactive”.

`O=S(=O)(O)C(F)(F)C(F)(F)C(F)(F)C(F)(F)C(F)(F)C(F)(F)C(F)(F)C(F)(F)F`: the Potency was 51.9 µM (active) and 48.6 µM (active).

On to `COc1ccc(O)c(C(C)(C)C)c1`, for which the Potency result is “inactive”.

In the case of `CCCCCCCC[N+](C)(CCCCCCCC)CCCCCCCC`, the Potency is 12.2 µM (active) and 27.3 µM (active) and 30.6 µM (active).

Turning to `Nc1ccc2ccccc2c1`, the Potency entry was “inactive”.

Regarding `COP(=O)(NC(C)=O)SC` (configuration not stated), the Potency result is “inactive”.

Take `CCOP(=O)(O)OCC` (tested in a mixture with another compound): the Potency entry was “inactive and 48.2 µM (active)”.

On to `CCC[CH2][Sn]([Cl])([Cl])[CH2]CCC`, for which the Potency was 981 nM (active) and 1.54 µM (active).

Take `Cl`: the Potency result is “inactive”.

Take `CC(C)(O)C(=O)Nc1ccc([N+](=O)[O-])c(C(F)(F)F)c1`: the Potency entry was “inactive”.

`C[C@]12CCC(=O)C=C1CC[C@@H]1[C@@H]2CC[C@@]2(C)[C@H]1CC[C@]2(C)O`: the Potency result was “inactive”.

For `NN=C(N)N`, the Potency entry was “inactive”.

As for `CCOP(=S)(OCC)SCSC(C)(C)C`, the Potency entry is “inactive”.

With `O=P(OCCCl)(OCCCl)OCCCl`, the Potency entry is “inactive”.

As to `CC1=C(C(=O)Nc2ccccc2)SCCO1`, the Potency entry is “inactive”.

For the compound `O=NN1CCOCC1`, the Potency result was “inactive”.

Consider `CNC(=S)S`, for which the Potency result was “inactive”.

For `CC(C)Nc1ccc(Nc2ccccc2)cc1`, the Potency was 19.3 µM (active) and 27.3 µM (active).

`C[N+](C)(C)C`: the Potency entry was “inactive”.

With `CCCCOCC1CO1` (configuration not stated), the Potency entry is “inactive”.

Another test addresses Androgen receptor (Homo sapiens) (UniProt P10275). In words: qHTS assay to identify small molecule agonists of the androgen receptor (AR) signaling pathway in the presence of an antagonist (AID 1259381; calls by dose curve; also: nearly all actives have a fitted effect of over 15% in size). The settings on record: MDA-kb2 MMTV-luciferase, AR agonist + nilutamide, 16 h; series mostly up to 92.4 µM. Put shortly:
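Plated MDA-kb2 cells (3,000/well) were pre-incubated 5hr, given nilutamide (3.0uM final) or buffer, then dosed with compounds in DMSO at 15 concentrations. Luciferase activity was quantified by luminescence after 16hr at 37C.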
Consider `N#Cc1nn(-c2c(Cl)cc(C(F)(F)F)cc2Cl)c(N)c1S(=O)C(F)(F)F` (configuration not stated), for which the result was inactive.

In the case of `O=[N+]([O-])c1ccc(Cl)c([N+](=O)[O-])c1`, the result was inactive.

Turning to `Clc1cccc(C(Cl)(Cl)Cl)n1`, the result was inactive.

As for `COP(=S)(OC)SCn1nnc2ccccc2c1=O`, the result was inactive.

With `CC1=C(C(=O)Nc2ccccc2)SCCO1`, the outcome was inactive.

Test system in the next test: not listed separately
In words: qHTS assay to identify small molecule antagonists of the estrogen receptor beta (ER-beta) signaling pathway - cell viability counter screen (AID 1259382). Also: nearly all actives have a fitted effect of over 55% in size. Also: potency is read from the fitted curve at half-maximal effect. The following applies: ER-beta-UAS-bla HEK293T viability, CellTiter-Glo luminescence, 16 h; series mostly up to 92.4 µM. An outline of the steps: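 CellTiter-Glo ATP luminescence measured after the LiveBLAzer read in the same wells; ER-beta-UAS-bla HEK293T cells, 16 hr compound treatment with 1nM 17-beta-estradiol agonist at 37C, 5% CO2.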
Take `ClCC(Cl)CCl`: the Potency result was “inactive”.

`N#Cc1nn(-c2c(Cl)cc(C(F)(F)F)cc2Cl)c(N)c1S(=O)C(F)(F)F` (configuration not stated): the Potency entry was “inactive”.

On to `O=[N+]([O-])c1ccc(Cl)c([N+](=O)[O-])c1`, for which the Potency was 27.7 µM (active) and 27.3 µM (active).

Regarding `CCCCSP(=O)(SCCCC)SCCCC`, the Potency entry was “inactive”.

Consider `O=[N+]([O-])c1ccc(Nc2ccccc2)cc1`, for which the Potency result was “inactive”.

Regarding `C[N+](C)(C)CC(=O)[O-]`, the Potency entry is “inactive”.

`CCCCOCCOC(C)=O`: the Potency result was “inactive”.

As to `CC(C)(O)C#N`, the Potency entry was “inactive”.

As to `c1ccc(C2CO2)cc1` (configuration not stated), the Potency result is “inactive”.

Regarding `O=C(O)CF`, the Potency entry is “inactive”.

As for `CC1(C)Cc2cccc(O)c2O1`, the Potency entry was “inactive”.

Turning to `NC(=O)CN1CCCC1=O`, the Potency entry was “inactive”.

Turning to `Clc1cccc(C(Cl)(Cl)Cl)n1`, the Potency entry was “inactive”.

For the compound `Clc1cccc(Cl)c1`, the Potency result is “inactive”.

With `COP(=S)(OC)SCn1nnc2ccccc2c1=O`, the Potency result was “inactive”.

With `Clc1ccc(C(Cl)(Cl)Cl)cc1`, the Potency entry was “inactive”.

`CC1CC(=O)O1` (configuration not stated): the Potency result was “inactive”.

As for `O=S(=O)(O)C(F)(F)C(F)(F)C(F)(F)C(F)(F)C(F)(F)C(F)(F)C(F)(F)C(F)(F)F`, the Potency was 46.2 µM (active) and inactive.

As for `COc1ccc(O)c(C(C)(C)C)c1`, the Potency result was “inactive”.

For `CCCCCCCC[N+](C)(CCCCCCCC)CCCCCCCC`, the Potency is 12.2 µM (active) and 43.3 µM (active) and 24.3 µM (active).

Take `Nc1ccc2ccccc2c1`: the Potency entry is “inactive”.

For the compound `COP(=O)(NC(C)=O)SC` (configuration not stated), the Potency entry was “inactive”.

Consider `CCOP(=O)(O)OCC` (tested in a mixture with another compound), for which the Potency result was “inactive and 30.4 µM (active)”.

Regarding `CCC[CH2][Sn]([Cl])([Cl])[CH2]CCC`, the Potency is 1.39 µM (active) and 1.54 µM (active).

As for `Cl`, the Potency result was “inactive”.

For the compound `CC(C)(O)C(=O)Nc1ccc([N+](=O)[O-])c(C(F)(F)F)c1`, the Potency result is “inactive”.

Turning to `C[C@]12CCC(=O)C=C1CC[C@@H]1[C@@H]2CC[C@@]2(C)[C@H]1CC[C@]2(C)O`, the Potency entry is “inactive”.

For the compound `NN=C(N)N`, the Potency entry is “inactive”.

Turning to `CCOP(=S)(OCC)SCSC(C)(C)C`, the Potency result is “inactive”.

As to `O=P(OCCCl)(OCCCl)OCCCl`, the Potency result is “inactive”.

With `CC1=C(C(=O)Nc2ccccc2)SCCO1`, the Potency result is “inactive”.

On to `O=NN1CCOCC1`, for which the Potency entry is “inactive”.

`CNC(=S)S`: the Potency entry was “inactive”.

On to `CC(C)Nc1ccc(Nc2ccccc2)cc1`, for which the Potency is 15.3 µM (active) and 27.3 µM (active).

As for `C[N+](C)(C)C`, the Potency result was “inactive”.

`CCCCOCC1CO1` (configuration not stated): the Potency entry is “inactive”.

For `CCCCC(C#N)(Cn1cncn1)c1ccc(Cl)cc1` (configuration not stated), the Potency result is “inactive”.
